Data reported in ChEMBL document CHEMBL1157539, “Thousands of chemical starting points for antimalarial lead identification” (Nature, 2010).

Columns and labels:
Type in all cases: functional
[1] = system: Plasmodium falciparum; assay: GSK_TCMDC: Inhibition of Plasmodium falciparum 3D7 in whole red blood cells, using parasite LDH activity as an index of growth. Test compounds present at 2uM
[2] = system: Plasmodium falciparum; assay: GSK_TCMDC: Inhibition of Plasmodium falciparum Dd2 in whole red blood cells, using parasite LDH activity as an index of growth. Test compounds present at 2uM
[3] = system: HepG2; assay: GSK_TCMDC: Percent inhibition of human HepG2 cell line. Test compounds present at 10uM.

For `Cc1cc(C(=O)OCC(=O)Nc2c(C)n(C)n(-c3ccccc3)c2=O)c(C)n1-c1ccc(F)cc1`, the Inhibition [1] was 100%, the Inhibition [2] was 99% and the Inhibition [3] was 0%.
For `CC(CN1CCN(C)CC1)C(=O)Nc1ccc(-c2csc(-c3nc4ccccc4[nH]3)c2)cc1` (stereo not drawn), the Inhibition [1] was 93%, the Inhibition [2] was 26% and the Inhibition [3] was 15%.
`COc1cc(Cc2cnc(N)nc2N)cc(OC)c1OC` [TRIMETHOPRIM] showed an Inhibition [1] of 88%, an Inhibition [2] of 2% and an Inhibition [3] of 0%.
For `CC1(C)CCC(C)(C)c2c1ccc(C1CCN(CCCCNC(=O)c3ccc(-c4ccc(C#N)cc4)cc3)CC1)c2O`, the Inhibition [1] was 100%, the Inhibition [2] was 85% and the Inhibition [3] was 81%.
`CN(C)CCOc1cc(NC(=O)Nc2ccc(Oc3ccccc3)cc2)ccc1I.Cl` gave an Inhibition [1] of 89%, an Inhibition [2] of 4% and an Inhibition [3] of 13%.
`Cc1c(Br)cc2nc(-c3ccc(C(=O)NC4CCN(Cc5ccccc5)CC4)cc3)[nH]c2c1C` showed an Inhibition [1] of 100%, an Inhibition [2] of 98% and an Inhibition [3] of 4%.
Work on `O=C(/C=C/c1ccc(Cl)c(Cl)c1)NCCCCCN1CCCC(c2c[nH]c3ccccc23)C1` (stereo not drawn) yielded an Inhibition [1] of 99%, an Inhibition [2] of 22% and an Inhibition [3] of 25%.
`CC(C)C1=NC(=O)c2cc([N+](=O)[O-])ccc2CN1` gave an Inhibition [1] of 98%, an Inhibition [2] of 0% and an Inhibition [3] of 6%.
`CCCN1CCN(CC(O)CNC(=O)Nc2ccc(Cl)cc2)CC1.O=C(O)C(F)(F)F` (stereo not drawn) was tested, and the Inhibition [1] was 100%, the Inhibition [2] was 100% and the Inhibition [3] was 6%.
For `Cc1cc(NCCC(=O)Nc2ccccc2)nc(NCC2CCCCC2)n1.O=C(O)C(F)(F)F`, the Inhibition [1] was 100%, the Inhibition [2] was 62% and the Inhibition [3] was 14%.
`Cc1cccc2nc(-c3cccc(-c4cccc(NC(=O)c5ccc(C(N)=O)cc5)c4)c3)[nH]c12` showed an Inhibition [1] of 100%, an Inhibition [2] of 34% and an Inhibition [3] of 25%.
